# Laboratory results reported in PubChem BioAssay (NCI).
# This is part of a sample that, as a whole, favours compounds with a hit. Of some 79,000 tested, about 15% had one in any assay. A number with no mark means an inactive call. Calls of active or inactive are those of the source. No stated cut-off is given here; in the data, active means growth inhibition above about 70%; inactive means the rest.
# Assays:
# [1] = NCI Yeast Anticancer Drug Screen. Data for the rad50 strain (AID 155);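 further: 0% = growth of vehicle-only cultures of the same strain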; conditions: S. cerevisiae rad50 strain growth inhibition, active compounds read high
# Outline: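 DNA repair mutant yeast, compound exposure, growth read-out; inhibition is taken relative to vehicle.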
# [2] = NCI Yeast Anticancer Drug Screen. Data for the mec2-1 strain (AID 157); conditions: S. cerevisiae mec2-1 strain, active compounds read high
# Outline: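 Each compound was tested on mec2-1 yeast, a strain altered in DNA damage repair or cell cycle control. Growth inhibition is reported relative to vehicle.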
# [3] = NCI Yeast Anticancer Drug Screen. Data for the sgs1 mgt1 strain (AID 161);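 further: 0% = growth of cultures given vehicle only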; conditions: S. cerevisiae sgs1 mgt1 strain, active compounds read high
# Outline: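 Genetically altered yeast, compound exposure, growth inhibition relative to vehicle.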
# [4] = NCI Yeast Anticancer Drug Screen. Data for the cln2 rad14 strain (AID 165);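 further: 0% = growth equal to vehicle treated cultures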; conditions: S. cerevisiae cln2 rad14 strain, active compounds read high
# Outline: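 Test compounds were added to cln2 rad14 yeast cultures; inhibition of growth was then determined by comparison with vehicle treatment.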
# [5] = NCI Yeast Anticancer Drug Screen. Data for the bub3 strain (AID 167); conditions: S. cerevisiae bub3 mutant strain, active compounds read high
# Outline: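 In this screen, a yeast mutant lacking normal mitotic checkpoint function is challenged with compound. Relative growth versus vehicle gives the inhibition value.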
# [6] = NCI Yeast Anticancer Drug Screen. Data for the mlh1 rad18 strain (AID 175); conditions: S. cerevisiae mlh1 rad18 strain growth inhibition, active compounds read high
# Outline: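 Inhibition values reflect reduced growth of mutant yeast versus vehicle-treated controls following compound exposure; the mutations affect DNA damage repair.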
# [7] = NCI Yeast Anticancer Drug Screen. Data for the wt1 strain (AID 149);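 further: 0% = growth of vehicle-treated wt1 cultures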; conditions: S. cerevisiae wt1 strain (SPY 50644) growth inhibition, active compounds read high
# Outline: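 wt1 strain grown with compound or vehicle; inhibition taken from the growth difference.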
# [8] = NCI Yeast Anticancer Drug Screen. Data for the rad50EPP+ strain (AID 151);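 further: 0% = growth of vehicle-treated control cultures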; conditions: S. cerevisiae rad50 mutant strain, active compounds read high
# Outline: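 Genetically defined yeast (rad50EPP+, DNA damage repair alteration) is grown with compound, and inhibition of growth is expressed relative to vehicle-treated controls.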
# [9] = NCI Yeast Anticancer Drug Screen. Data for the rad14 strain (AID 159);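 further: 0% = growth of vehicle-treated control cultures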; conditions: S. cerevisiae rad14 strain growth inhibition, active compounds read high
# Outline: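 DNA repair-defective yeast, compound-exposed; % growth inhibition derived by comparison with vehicle-treated controls.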
# [10] = NCI Yeast Anticancer Drug Screen. Data for the CLN2oe strain (AID 163);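 further: 0% = growth of vehicle-only control cultures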; conditions: S. cerevisiae CLN2oe strain, active compounds read high
# Outline: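 First, the altered yeast strain was treated with each compound; second, its growth was measured; finally, inhibition was derived by comparison with vehicle controls.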
# [11] = NCI Yeast Anticancer Drug Screen. Data for the mlh1 strain (AID 171);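 further: 0% = growth of vehicle-treated control cultures of the same strain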; conditions: S. cerevisiae mlh1 strain growth inhibition, active compounds read high
# Outline: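 Inhibition values reflect reduced yeast growth in the presence of compound, referenced to vehicle controls, using a strain chosen for its alteration in DNA repair or cell cycle control.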
# [12] = NCI Yeast Anticancer Drug Screen. Data for the sgs1 strain (AID 173);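 further: 0% = growth of vehicle-only control cultures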; conditions: S. cerevisiae sgs1 mutant, active compounds read high
# Outline: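 Vehicle-treated cultures served as reference for growth inhibition of a yeast strain altered in DNA damage repair or cell cycle control after compound exposure.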
# [13] = NCI Yeast Anticancer Drug Screen. Data for the rad18 strain (AID 177); conditions: S. cerevisiae rad18 mutant growth inhibition, active compounds read high
# Outline: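 Steps: expose repair-mutant yeast to compound; measure growth; express as inhibition relative to vehicle control.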
# [14] = NCI Yeast Anticancer Drug Screen. Data for the mgt1 strain (AID 153); conditions: S. cerevisiae mgt1 mutant growth inhibition, active compounds read high
# Outline: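 In the mgt1 strain, test compounds were added and growth inhibition was determined relative to vehicle-treated controls.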
# [15] = NCI Yeast Anticancer Drug Screen. Data for the wt2 strain (AID 169);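 further: 0% = growth of vehicle-treated yeast cultures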; conditions: S. cerevisiae wt2 strain growth inhibition, active compounds read high
# Outline: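 The panel's yeast strains carry defined changes in DNA repair or cell cycle genes. Each strain is grown with compound, and growth loss is scored relative to vehicle.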
# [16] = at 5.0 µM (retest, dose inferred, filed as 0.5)
# [17] = at 50.0 µM (retest, dose inferred, filed as 5.0)
compound,measurement,setting,value
Cn1cnc(C(=N)[Se])c1N,growth inhibition,[1]; [16],63%
same,growth inhibition,[1]; [17],94% (active)
same,growth inhibition,[1]; at 50.0 µM,83.4% (active)
same,growth inhibition,[2]; [16],30%
same,growth inhibition,[2]; [17],91% (active)
same,growth inhibition,[2]; at 50.0 µM,71% (active)
same,growth inhibition,[3]; [16],27%
same,growth inhibition,[3]; [17],53%
same,growth inhibition,[3]; at 50.0 µM,30.8%
same,growth inhibition,[4]; [16],2%
same,growth inhibition,[4]; [17],15%
same,growth inhibition,[4]; at 50.0 µM,-24.8%
same,growth inhibition,[5]; [16],51%
same,growth inhibition,[5]; [17],94% (active)
same,growth inhibition,[5]; at 50.0 µM,91.4% (active)
c1ccc2c(NCCCCCCCCNc3c4ccccc4nc4ccccc34)c3ccccc3nc2c1,growth inhibition,[1]; [16],87% (active)
same,growth inhibition,[1]; [17],97% (active)
same,growth inhibition,[1]; at 50.0 µM,85.3% (active)
same,growth inhibition,[2]; [16],89% (active)
same,growth inhibition,[2]; [17],98% (active)
same,growth inhibition,[2]; at 50.0 µM,87.5% (active)
same,growth inhibition,[3]; [16],64%
same,growth inhibition,[3]; [17],90% (active)
same,growth inhibition,[3]; at 50.0 µM,75.4% (active)
same,growth inhibition,[4]; [16],44%
same,growth inhibition,[4]; [17],83% (active)
same,growth inhibition,[4]; at 50.0 µM,46.7%
same,growth inhibition,[5]; [16],68%
same,growth inhibition,[5]; [17],49%
same,growth inhibition,[5]; at 50.0 µM,80.2% (active)
same,growth inhibition,[6]; [16],91% (active)
same,growth inhibition,[6]; [17],97% (active)
Nc1nc(N)c(-c2ccc(Cl)c(Cl)c2)c(CP(Cl)(Cl)(Cl)Br)n1,growth inhibition,[7]; at 1.2 µM,9%
same,growth inhibition,[7]; at 3.7 µM,16%
same,growth inhibition,[7]; at 11.0 µM,45%
same,growth inhibition,[7]; at 33.0 µM,55%
same,growth inhibition,[7]; at 100.0 µM,48%
same,growth inhibition,[8]; at 1.2 µM,-2%
same,growth inhibition,[8]; at 3.7 µM,4%
same,growth inhibition,[8]; at 11.0 µM,20%
same,growth inhibition,[8]; at 33.0 µM,33%
same,growth inhibition,[8]; at 100.0 µM,48%
same,growth inhibition,[1]; at 1.2 µM,9%
same,growth inhibition,[1]; at 3.7 µM,46%
same,growth inhibition,[1]; [16],53%
same,growth inhibition,[1]; at 11.0 µM,69%
same,growth inhibition,[1]; at 33.0 µM,76% (active)
same,growth inhibition,[1]; [17],80% (active)
same,growth inhibition,[1]; at 50.0 µM,62%
same,growth inhibition,[1]; at 100.0 µM,59%
same,growth inhibition,[2]; at 1.2 µM,4%
same,growth inhibition,[2]; at 3.7 µM,7%
same,growth inhibition,[2]; [16],39%
same,growth inhibition,[2]; at 11.0 µM,13%
same,growth inhibition,[2]; at 33.0 µM,38%
same,growth inhibition,[2]; [17],78% (active)
same,growth inhibition,[2]; at 50.0 µM,42.4%
same,growth inhibition,[2]; at 100.0 µM,27%
same,growth inhibition,[9]; at 1.2 µM,6%
same,growth inhibition,[9]; at 3.7 µM,8%
same,growth inhibition,[9]; at 11.0 µM,27%
same,growth inhibition,[9]; at 33.0 µM,37%
same,growth inhibition,[9]; at 100.0 µM,54%
same,growth inhibition,[3]; [16],30%
same,growth inhibition,[3]; [17],82% (active)
same,growth inhibition,[3]; at 50.0 µM,63.6%
same,growth inhibition,[10]; at 1.2 µM,-2%
same,growth inhibition,[10]; at 3.7 µM,-6%
same,growth inhibition,[10]; at 11.0 µM,-9%
same,growth inhibition,[10]; at 33.0 µM,-2%
same,growth inhibition,[10]; at 100.0 µM,10%
same,growth inhibition,[4]; [16],0%
same,growth inhibition,[4]; [17],22%
same,growth inhibition,[4]; at 50.0 µM,9.75%
same,growth inhibition,[5]; at 1.2 µM,10%
same,growth inhibition,[5]; at 3.7 µM,23%
same,growth inhibition,[5]; [16],45%
same,growth inhibition,[5]; at 11.0 µM,42%
same,growth inhibition,[5]; at 33.0 µM,56%
same,growth inhibition,[5]; [17],78% (active)
same,growth inhibition,[5]; at 50.0 µM,51.4%
same,growth inhibition,[5]; at 100.0 µM,55%
same,growth inhibition,[11]; at 1.2 µM,-8%
same,growth inhibition,[11]; at 3.7 µM,-2%
same,growth inhibition,[11]; at 11.0 µM,7%
same,growth inhibition,[11]; at 33.0 µM,48%
same,growth inhibition,[11]; at 100.0 µM,88% (active)
same,growth inhibition,[12]; at 1.2 µM,-1%
same,growth inhibition,[12]; at 3.7 µM,6%
same,growth inhibition,[12]; at 11.0 µM,49%
same,growth inhibition,[12]; at 33.0 µM,74% (active)
same,growth inhibition,[12]; at 100.0 µM,92% (active)
same,growth inhibition,[6]; [16],64%
same,growth inhibition,[6]; [17],88% (active)
same,growth inhibition,[6]; at 50.0 µM,58.4%
same,growth inhibition,[13]; at 1.2 µM,13%
same,growth inhibition,[13]; at 3.7 µM,45%
same,growth inhibition,[13]; at 11.0 µM,75% (active)
same,growth inhibition,[13]; at 33.0 µM,79% (active)
same,growth inhibition,[13]; at 100.0 µM,74% (active)
CCOC(=O)C1C2c3ccccc3C(c3ccccc32)C1C(=O)OCC (stereo not drawn),growth inhibition,[7]; at 1.2 µM,-1%
same,growth inhibition,[7]; at 3.7 µM,-2%
same,growth inhibition,[7]; at 11.0 µM,-1%
same,growth inhibition,[7]; at 33.0 µM,2%
same,growth inhibition,[7]; at 100.0 µM,79% (active)
same,growth inhibition,[14]; at 1.2 µM,-1%
same,growth inhibition,[14]; at 3.7 µM,1%
same,growth inhibition,[14]; at 11.0 µM,4%
same,growth inhibition,[14]; at 33.0 µM,7%
same,growth inhibition,[14]; at 100.0 µM,93% (active)
same,growth inhibition,[1]; at 1.2 µM,3%
same,growth inhibition,[1]; at 3.7 µM,3%
same,growth inhibition,[1]; [16],13%
same,growth inhibition,[1]; at 11.0 µM,8%
same,growth inhibition,[1]; at 33.0 µM,15%
same,growth inhibition,[1]; [17],77% (active)
same,growth inhibition,[1]; at 50.0 µM,17.3%
same,growth inhibition,[1]; at 100.0 µM,91% (active)
same,growth inhibition,[2]; at 1.2 µM,-1%
same,growth inhibition,[2]; at 3.7 µM,1%
same,growth inhibition,[2]; [16],-8%
same,growth inhibition,[2]; at 11.0 µM,3%
same,growth inhibition,[2]; at 33.0 µM,6%
same,growth inhibition,[2]; [17],1%
same,growth inhibition,[2]; at 50.0 µM,74.7% (active)
same,growth inhibition,[2]; at 100.0 µM,89% (active)
same,growth inhibition,[9]; at 1.2 µM,5%
same,growth inhibition,[9]; at 3.7 µM,7%
same,growth inhibition,[9]; at 11.0 µM,12%
same,growth inhibition,[9]; at 33.0 µM,16%
same,growth inhibition,[9]; at 100.0 µM,90% (active)
same,growth inhibition,[3]; [16],2%
same,growth inhibition,[3]; [17],89% (active)
same,growth inhibition,[3]; at 50.0 µM,80.2% (active)
same,growth inhibition,[10]; at 1.2 µM,7%
same,growth inhibition,[10]; at 3.7 µM,7%
same,growth inhibition,[10]; at 11.0 µM,19%
same,growth inhibition,[10]; at 33.0 µM,30%
same,growth inhibition,[10]; at 100.0 µM,93% (active)
same,growth inhibition,[4]; [16],-4%
same,growth inhibition,[4]; [17],28%
same,growth inhibition,[4]; at 50.0 µM,56.7%
same,growth inhibition,[5]; at 1.2 µM,0%
same,growth inhibition,[5]; at 3.7 µM,8%
same,growth inhibition,[5]; [16],18%
same,growth inhibition,[5]; at 11.0 µM,11%
same,growth inhibition,[5]; at 33.0 µM,17%
same,growth inhibition,[5]; [17],60%
same,growth inhibition,[5]; at 50.0 µM,49%
same,growth inhibition,[5]; at 100.0 µM,76% (active)
same,growth inhibition,[15]; at 1.2 µM,-12%
same,growth inhibition,[15]; at 3.7 µM,-11%
same,growth inhibition,[15]; at 11.0 µM,7%
same,growth inhibition,[15]; at 33.0 µM,6%
same,growth inhibition,[15]; at 100.0 µM,95% (active)
same,growth inhibition,[11]; at 1.2 µM,-1%
same,growth inhibition,[11]; at 3.7 µM,6%
same,growth inhibition,[11]; at 11.0 µM,7%
same,growth inhibition,[11]; at 33.0 µM,16%
same,growth inhibition,[11]; at 100.0 µM,86% (active)
same,growth inhibition,[12]; at 1.2 µM,-9%
same,growth inhibition,[12]; at 3.7 µM,-19%
same,growth inhibition,[12]; at 11.0 µM,12%
same,growth inhibition,[12]; at 33.0 µM,19%
same,growth inhibition,[12]; at 100.0 µM,97% (active)
same,growth inhibition,[6]; [16],16%
same,growth inhibition,[6]; [17],87% (active)
same,growth inhibition,[6]; at 50.0 µM,53.1%
same,growth inhibition,[13]; at 1.2 µM,1%
same,growth inhibition,[13]; at 3.7 µM,8%
same,growth inhibition,[13]; at 11.0 µM,9%
same,growth inhibition,[13]; at 33.0 µM,11%
same,growth inhibition,[13]; at 100.0 µM,91% (active)
